# Luc counter: Counterscreen for Luciferase (Kinase-Glo TM) Inhibition; hit rate 0.28% among 200,000; Kinase-Glo luciferase, ATP luminescence, 8 min; Potency, µM (series often up to 38.3 µM), without a hit: at the highest dose activity change, negative = inhibition, hits mostly inhibitors; further: nearly all actives have a fitted effect of over 60% in size
#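 Recombinant Kinase-Glo luciferase, 10 uM ATP (linear range), luciferin; imidazole pH 7.2 / KCl / MgCl2 / Tween / BSA buffer; 8 min RT; luminescence.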
# RORgamma inh: qHTS for inhibitors of ROR gamma transcriptional activity | Nuclear receptor ROR-gamma (Mus musculus), P51450 | Drosophila S2 Gal4-RORgamma UAS-luciferase reporter, 20 h | Potency, µM (top dose mostly 53.6 µM), inactives show top-dose activity change, negative = inhibition, hits mostly inhibitors | hit rate 5.4% among 310,000 | AID 2551, 2010; further: nearly all actives have a fitted effect of over 60% in size
# Target sequence (P51450 whole entry, looked up, the tested form may be a part): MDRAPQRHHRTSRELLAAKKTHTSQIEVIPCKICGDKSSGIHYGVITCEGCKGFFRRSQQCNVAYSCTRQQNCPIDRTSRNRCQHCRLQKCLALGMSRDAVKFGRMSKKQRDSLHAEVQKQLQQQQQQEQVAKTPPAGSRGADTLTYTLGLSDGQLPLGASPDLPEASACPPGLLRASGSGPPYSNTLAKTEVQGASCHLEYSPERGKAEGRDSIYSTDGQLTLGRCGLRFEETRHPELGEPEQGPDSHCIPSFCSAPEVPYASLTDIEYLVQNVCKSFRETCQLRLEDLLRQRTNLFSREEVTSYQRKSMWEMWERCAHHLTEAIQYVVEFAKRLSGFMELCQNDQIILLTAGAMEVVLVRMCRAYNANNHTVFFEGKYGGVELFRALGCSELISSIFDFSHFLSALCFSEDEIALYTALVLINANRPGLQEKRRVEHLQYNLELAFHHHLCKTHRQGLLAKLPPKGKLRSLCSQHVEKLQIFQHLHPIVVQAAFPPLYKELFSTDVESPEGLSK
#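 Stably transfected Drosophila Schneider cells are the test system, with ROR gamma fused to Gal4 and luciferase under UAS control; luminescence is read after 20 hr of 700 uM copper sulfate induction at ambient temperature.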
# VP16 counter: VP16 counterscreen qHTS for inhibitors of ROR gamma transcriptional activity. Potency, µM (titrated, usually from 53.6 µM), without a hit: at the top dose activity, negative = inhibition, usual class: inhibitors. hit rate 3.5% among 310,000. Drosophila S2 Gal4-VP16 UAS-luciferase, luminescence, 20 h. AID 2546, 2010;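 further: Gal4-VP16 expression switched on by copper sulfate through the metallothionein promoter; nearly all actives have a fitted effect of over 50% in size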
# Active calls of the source: *; ? = inconclusive; . = no result given; [ ] = remark or other dose. In the library only some 6.4% were active in any assay of this set; here they are far more common. The call rests on the fitted dose curve; in most records, active means well fitted curve in the direction sought with a large enough effect; inconclusive means small, poorly fitted or top-dose-only effect, or another doubt; inactive means no such curve, though single readings can be large; an effect the other way counts as inactive or inconclusive. On the % scale 0 is the no-effect control and ±100 the full control effect; potency means the concentration at half of the fitted maximal effect.
SMILES,Luc counter,RORgamma inh,VP16 counter
O=C(Oc1ccccc1)N1CCC[C@@]2(CCN(c3ccccc3)C2)C1,-0.1%,25.8%,-1.9%
O=C(NCc1ccc2c(c1)OCO2)C1CC(=O)N(CCc2ccc(Cl)cc2)C1 (centres undefined),.,28.5%,-6.1%
CCCc1cc(=O)n2[nH]c(C)c(-c3ccccc3)c2n1,.,7.08µM*,?
COCCN(CCOC)C(=O)COC(=O)c1cc([N+](=O)[O-])ccc1Cl,.,16.5%,9.3%
N#Cc1ccc(Oc2cnccn2)cc1,.,-7.8%,-5.6%
O=C(NCc1ccccn1)c1ccc(OC2CCN(Cc3cccs3)CC2)cc1,.,26.3%,1.7%
Cc1cc(C)nc(SCc2n[nH]c(=S)n2C)n1,2.4%,4.0%,1.9%
C/C(CC(=O)Nc1ccc2c(c1)OCCO2)=N\NC(=O)COc1ccc(C)cc1Br,.,-13.7%,11.9%
CC(CCc1ccccc1)NC(=O)COC(=O)c1ccc([N+](=O)[O-])cc1 (centres undefined),.,-7.4%,3.0%
CCCCNC(=O)CN1C(=O)NC(CCc2ccccc2)C1=O (centres undefined),-1.1%,7.5%,-6.6%
CCCOc1ccc(CNC(=S)NCc2ccc(OC(C)C)cc2)cc1,-1.1%,7.08µM*,7.08µM*
CC(C)N1C(=O)S/C(=C/c2ccc3c(c2)n(C)c(=O)n3C)C1=O,-3.7%,20.5%,-4.1%
Cc1[nH]c2ccc(-c3n[nH]c(=S)n3C)cc2c1C,-4.3%,11.2µM*,?
CC(Sc1nnc(-c2ccco2)n1C)C(=O)N1C(C)CCCC1C (centres undefined),.,-15.9%,5.1%
CCOC(=O)c1cnc(-n2nc(C)cc2C)nc1Nc1ccc(O)cc1,.,-40.5%,-3.8%
COc1ccccc1Cn1c(C)nc2ccccc21,.,14.1µM*,?
C/C(=N\OC(=O)c1ccc(F)cc1)c1nccs1,-26.3%,-15.7%,-11.1%
O=c1c(-c2cccs2)nc2cnc(Oc3ccccc3)nc2n1C1CC1,-0.1%,17.5%,6.1%
CCCN(CC(=O)Nc1cc(Cl)cc(Cl)c1)CC(=O)Nc1ccc(F)c(F)c1F,0.5%,?,22.4µM*
Cc1ccc(OS(=O)(=O)c2ccccc2)c(/C=N/N=C2\NC(=O)C(C)S2)c1 (centres undefined),-1.7%,8.91µM*,15.8µM*
COc1ccc(C(F)(F)F)cc1N/C=C/c1nnnn1-c1ccc2ccccc2c1,.,2.6%,2.6%
CS(=O)(=O)N1CCN(C(=O)NC2CCCCC2)CC1,-3.3%,9.9%,-8.6%
Cc1ccc(S(C)(=O)=O)cc1C(=O)NC(C)C1CC2CCC1C2 (centres undefined),.,-1.6%,-2.1%
Cc1cc(SCC(=O)c2cc3ccccc3o2)nc2ccccc12,-5.1%,11.2µM*,?
O=C(Oc1c(Cl)cc(Cl)c2cccnc12)N1CCCCC1,0.8%,21.1%,-1.3%
SMILES,Luc counter,RORgamma inh,VP16 counter
COc1cccc2cc(-c3csc(CCn4nc(C)cc4C)n3)c(=O)oc12,-5.0%,-6.0%,11.2%
N#CCCn1cnc2c1NC=NC2Cl (centres undefined),0.0%,-2.0%,-0.2%
Cc1ccccc1C(=O)Oc1ccc(Br)cc1C(=S)N1CCCC1,-2.2%,11.2µM*,?
CCOc1ccc(C(C)=O)cc1CSC(=N)N,-1.3%,4.1%,-8.9%
C/C(=N/NS(=O)(=O)c1ccc(C)cc1)P(=O)(O)O,-1.1%[7.66 µM],.,.
O=C(NCc1ccco1)C(c1ccc(F)cc1)N(C(=O)Cc1cccs1)c1cccnc1 (centres undefined),-2.9%,6.5%,0.7%
O=C(N/N=C/c1cc([N+](=O)[O-])ccc1O)C1CCCCC1,-0.5%,0.501µM*,2.51µM*
COC(=O)c1ccc(/C=C2\SC(=S)N(CCCC(=O)NCCCN3CCOCC3)C2=O)cc1,.,2.24µM*,1.78µM*
CCOc1ccc(/C=N/n2c(C)nc3ccccc3c2=O)cc1,.,32.3%,-6.5%
COCC(C)n1c(SCC(=O)c2cc(C)n(C)c2C)nc2ccccc2c1=O (centres undefined),-2.0%,?,11.7%
Cn1cccc1C(=O)C(=O)Nc1cc(Cl)cc(Cl)c1,11.2µM*,32.1%,-12.1%
CCCNC(=O)CNC(=S)N(Cc1ccccc1F)C1CCCCC1,-0.3%,?,-22.9%
COC(=O)c1ccc(CNCC(=O)Nc2ccc(C(=O)OC)cc2)cc1,0.0%,5.3%,-9.5%
O=S(=O)(Nc1ccncc1Cl)c1ccc2ccccc2c1,4.5%,21.7%,6.5%
Cc1[nH]c2ccccc2c1-c1nc(-c2ccc(Cl)cc2)nnc1-c1ccccc1,0.6%,19.4%,5.3%
N#Cc1ccc(OC(=O)c2ccc(N=C(N)N)cc2)cc1,-6.2%[7.66 µM],.,.
Cc1ccccc1-n1c(-c2cccnc2)n[nH]c1=S,2.0%,?,15.2%
O=C(Cn1cc(C(=O)C(F)(F)F)c2cc(Br)ccc21)N1CCOCC1,4.0%,8.3%,8.6%
COc1ccc(OC)c(N(C)S(=O)(=O)c2cc3c(cc2C)NC(=O)CO3)c1,.,-22.4%,1.7%
O=C(O)c1cccc(NC(=O)c2cn(-c3ccccc3)nc2-c2cc3ccccc3o2)c1,3.4%,?,-6.9%
Cc1ccc(/C=N/NC(=O)c2nnn(-c3nonc3N)c2CSc2ccccc2)s1,.,3.98µM*,5.01µM*
COc1ccc(C(C)=O)cc1COC(=O)CCNS(=O)(=O)c1ccc(C(C)=O)cc1,.,-2.5%,-3.6%
CCCCNc1cc(C)nc(NCc2ccccc2)n1,-8.1%,?,7.08µM*
Cc1nn(-c2ccccc2)c(N2CCCCC2)c1/C=N/NC(=O)c1ccncc1,-3.0%,?,-1.5%
CC1(C)CC(=O)C=C(NC2=CC3OC(c4ccccc4)OCC3OC2=O)C1 (centres undefined),1.4%,?,11.2µM*
SMILES,Luc counter,RORgamma inh,VP16 counter
Cc1ccc(COc2ccsc2-c2n[nH]c(=S)n2C)cc1,-3.8%,2.82µM*,7.08µM*
CC(C)(C)c1cn(-c2ccccc2)c(=S)[nH]1,4.7%,7.08µM*,7.94µM*
Cc1cc(C)n(CC(=O)c2cccc(N)c2)n1,1.0%,-1.6%,2.1%
CC(C)(C)n1nnnc1C(c1ccc(C(F)(F)F)cc1)N(Cc1ccccc1)Cc1ccco1 (centres undefined),-3.2%,6.31µM*,3.98µM*
C=CCn1c(=N)n(CC(=O)c2ccccc2)c2ccccc21,.,-28.5%,?
CN1/C(=C\C(=S)NC(=O)c2cccc(Br)c2)C(C)(C)c2ccccc21,.,?,6.31µM*
Cc1ccc(NC(=O)c2ccccc2NS(=O)(=O)c2ccc(Cl)s2)cc1,0.0%,?,20µM*
COc1ccc(-n2nc(C(=O)NCC(=O)N3CCN(c4ccccc4F)CC3)c3ccccc3c2=O)cc1OC,.,-6.8%,2.4%
O=C(NS(=O)(=O)c1ccc(F)cc1)O[C@@H]1C(=O)c2cc(Br)ccc2O[C@H]1c1ccc2c(c1)OCO2,-0.3%,-17.7%,-7.7%
Cn1c(/N=C/c2ccc3c(c2)OCO3)nc2ccccc21,11.2µM*,-10.4%,-3.4%
O=C(Nc1ncc(Cc2cccc(Cl)c2Cl)s1)c1ccc([N+](=O)[O-])cc1,-2.3%,20.2%,-0.3%
CC(C)=CCC/C(C)=C/C=C/C(C)=C/C=C/C(C)=C/C=C/C=C(C)/C=C/C=C(C)/C=C/C=C(\C)CCC=C(C)C,.,-1.1%[10 µM],18.5%
CCCCC#Cc1ccc2c(c1)COc1c3ccccc3nn1-2,.,-15.8%,0.1%
Cc1ccc2[nH]c(CNC(=O)C3CCCCC3)cc2c1,.,0.1%,6.6%
